Shown are actives, neighbours in structure and some others; about 2.2% of the full set was active somewhere.
CHO-K1 Ca antag: counter-screen for M1 antagonists: effect in parental CHO-K1 cells | 0.6% of 360,000 active | ATP-induced calcium, Fluo-8 fluorescence | inhibition, % at 3 µM;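 active = inhibition above a per-plate cutoff, the plate's mean sample inhibition plus 3 SD, cut at about 24% in these data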;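 also: 0% = DMSO plus EC80 ATP and 100% = DMSO alone without ATP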
M1 ag parental: counter-screen for M1 agonists: effect in parental CHO-K1 cells; Fluo-8 calcium fluorescence; scaled to maximal ATP response, vehicle zero; activation, % at 3 µM; 0.48% of 360,000 active; AID 602248, 2012; in the data active = activation above about 15%;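 also: untransfected CHO-K1 host cells lacking M1 receptor as counterscreen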
NTR1 agonist: agonists of human NTR1, primary screen, imaging, U2OS cells, beta-arrestin-GFP, high content. 0.17% of 330,000 active. activation, % at 20 µM. NTR1-U2OS beta-arrestin-GFP spot imaging, agonist mode. AID 493036, 2011;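 active = activation at or above 40% of the spot to cytoplasm intensity ratio, with at least 20 cells analyzed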;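 also: 0% = DMSO without peptide and 100% = 100 nM NTR1 peptide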
Target sequence (P30989 whole entry, looked up): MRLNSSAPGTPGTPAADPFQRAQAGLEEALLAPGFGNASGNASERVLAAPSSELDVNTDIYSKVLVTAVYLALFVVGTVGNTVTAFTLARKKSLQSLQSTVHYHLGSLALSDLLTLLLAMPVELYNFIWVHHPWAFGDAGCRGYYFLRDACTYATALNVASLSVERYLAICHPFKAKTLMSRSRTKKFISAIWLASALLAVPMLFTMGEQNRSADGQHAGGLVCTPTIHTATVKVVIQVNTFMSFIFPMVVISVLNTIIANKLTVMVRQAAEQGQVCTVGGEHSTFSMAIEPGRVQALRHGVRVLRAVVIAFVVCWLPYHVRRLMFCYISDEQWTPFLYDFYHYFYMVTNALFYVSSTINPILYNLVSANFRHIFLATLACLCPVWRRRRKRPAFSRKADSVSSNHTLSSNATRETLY
CHO-K1 Ca PAM: nonselective calcium activators in parental CHO-K1 cells, primary screen, counter-screen for M1 PAM project, cell-based, Fluo-8 calcium fluorescence, full deck, 1536-well. activation, % at 3 µM. ATP EC20; 0% at ATP EC20, 100% at ATP max. 0.02% of 360,000 active. AID 602247, 2012;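 active = activation above the run cutoff, the mean activation of all test compounds plus 3 SD, cut at about 40% in these data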;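 also: peak over basal fluorescence ratio in a 140 s read after ATP addition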
TMEM16A inh: TMEM16A chloride channel inhibitors, primary screen, cell-based, HTS; HEK293 TMEM16A/YFP iodide influx fluorescence, ionomycin; normalized B-score (activity score, 25-100; higher = stronger inhibition) at 10 µM; 1.2% of 310,000 active;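 active = ratio plate-corrected score three or more library SD toward inhibition, starting fluorescence score within five deviations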;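 also: score derived from kinetic fluorescence span divided by baseline fluorescence per well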
TMEM16A act: TMEM16A chloride channel activators or potentiators, primary screen, cell-based, HTS | HEK293 TMEM16A/YFP-H148Q/I152L, iodide quench fluorescence; hits give low values | B-score at 10 µM | 0.3% of 340,000 active;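 active = fluorescence-ratio B-score plate-corrected deviation score at least 3 library SD below zero, with starting fluorescence score within 5 deviations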;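 also: channel opened by trigger with iodide after compound preincubation; score built on the fluorescence ratio of max minus min over baseline; more negative score means more quench and so TMEM16A activation or potentiation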
Active calls of the source: *; i = inactive; · = not tested or not shown.

SMILES | CHO-K1 Ca antag | M1 ag parental | NTR1 agonist | CHO-K1 Ca PAM | TMEM16A inh | TMEM16A act
O=C(/C=C/c1ccc(S(=O)(=O)N2CCOCC2)cc1)NC(=S)Nc1ccc(Cl)cc1Cl | 2 | 0 | 2 | -3 | i | i
COC(=O)c1cc(NC(=O)Cc2ccccc2[N+](=O)[O-])cc(C(=O)OC)c1 | 3 | 15* | 0 | 2 | i | i
COc1ccc(S(=O)(=O)NCCSc2ccc(C)cc2)cc1OC | 9 | 4 | 0 | 1 | i | i
N#Cc1c(N)[nH]c(=S)c(C#N)c1-c1ccccc1 | 24* | 0 | 12 | -4 | i | i
COc1ccc(CN(C)C[C@@H]2OCCCC[C@H](C)Oc3ccc(NC(=O)Nc4ccc(F)cc4)cc3C(=O)N([C@H](C)CO)C[C@H]2C)cc1 | -6 | 0 | · | -11 | · | ·
CCNC(=S)NNC(=O)c1cc(-c2ccc(OC)cc2)nc2ccccc12 | -9 | 3 | 0 | 19 | i | i
Cc1cc(C(C)(C)C)cc(C)c1C[n+]1ccc2ccccc2c1 | 6 | 8 | 0 | -3 | i | i
Cc1ccc(/C=C2\S/C(=N/S(=O)(=O)c3cccs3)NC2=O)cc1 | -15 | 0 | 1 | 16 | 25* | i
CCCS(=O)(=O)NC(=O)C1(C)CCN(C(=O)c2cccnc2Oc2ccccc2)C1 (stereo not given) | 1 | 0 | · | 5 | · | ·
O=C(O)c1ccc(NC(=O)C2CC=CCC2C(=O)O)cc1 (stereo not given) | -5 | 0 | -1 | 14 | i | i
CCCOc1cccc(-c2cc(C(=O)N/N=C/c3cccnc3)c3ccccc3n2)c1 | 7 | 4 | 6 | -21 | 25* | i
CCC(=O)[C@@H](C)[C@@H](OC(C)=O)[C@H](C)C[C@@H](C)[C@H]1OC(=O)C[C@@]2(O)CC=C(C)C(O2)C(C)=CCCC[C@H](O[C@H]2C[C@@H](OC(N)=O)[C@H](OC(C)=O)[C@@H](C)O2)C=C[C@H](C)C[C@H]1C | -10 | 0 | · | -4 | · | ·
O=C1CCN(c2ncccc2[N+](=O)[O-])CC1 | -8 | 1 | 2 | 21 | i | -4.9*
COC(=O)c1c(N)nc(C)n1-c1ccc(OC)cc1 | 25* | 0 | -2 | -6 | i | i
O=C(NCc1ccc2c(c1)OCO2)C1CCN(S(=O)(=O)c2ccc(Br)s2)CC1 | 15 | 2 | 0 | -6 | i | -6.9*
O=C(NCCN1CCC(n2c(=O)[nH]c3ccccc32)CC1)c1cccc(F)c1 | -18 | 1 | · | -1 | · | ·
Fc1ccc(COc2ccccc2C(=S)N2CCCC2)cc1 | 7 | 8 | 0 | 4 | i | i
CN1CCN(C2=C(Cl)C(=O)C(c3cnc(N4CCCCC4)s3)=C(Cl)C2=O)CC1 | 2 | 0 | 7 | 14 | 100* | i
CCOC(=O)N1CCN(C(=O)C[C@@H]2C[C@@]3(C(=O)OCC)CCC=C3N(Cc3cccc4ccccc34)C2=O)CC1 | -24 | 1 | · | 6 | · | ·
O=C(CCN=C1NS(=O)(=O)c2ccccc21)OCc1nnc(-c2ccc([N+](=O)[O-])cc2)o1 | -8 | 1 | 0 | 10 | · | i
C[C@@H]1COc2cc(N3CCC[C@@H]3CO)ccc2S(=O)(=O)N1 | -12 | 1 | · | 19 | · | ·
CC(OC(=O)/C(C#N)=C/c1ccc(N(C)C)cc1)C(=O)N(C)c1ccccc1 (stereo not given) | 13 | 16* | 0 | -17 | i | i
CCC(=O)N1CCCC(C)(C(=O)Nc2nccc3ccccc23)C1 (stereo not given) | -12 | 0 | · | 9 | · | ·
CC1C(=O)N(Cc2cn(CCC3OCCO3)nn2)CCS(=O)(=O)N1Cc1ccc(-c2ccc(Cl)c(Cl)c2)cc1 (stereo not given) | -1 | 9 | · | 16 | · | ·
O=C(C/C=N/OCc1c(Cl)cccc1Cl)c1cnc(-c2ccccc2)s1 | -14 | 0 | 0 | 12 | 100* | i
SMILES | CHO-K1 Ca antag | M1 ag parental | NTR1 agonist | CHO-K1 Ca PAM | TMEM16A inh | TMEM16A act
COc1cc(/C=C2/C(=O)NN(c3ccc(Cl)cc3)C2=O)cc(Br)c1O | 4 | 0 | 0 | 6 | i | -6.2*
NS(=O)(=O)c1ccc(NC(=O)Nc2ccc(Cl)cc2)cc1 | 28* | 1 | 0 | -10 | i | i
CC(C)CN(C(=O)COC(=O)/C=C/c1ccc(Cl)c(Cl)c1)c1c(N)n(Cc2ccccc2)c(=O)[nH]c1=O | -3 | 1 | 11 | 17 | · | i
CCOc1ccc(S(=O)(=O)n2cc(F)c(=O)[nH]c2=O)cc1 | 24* | 5 | 1 | -10 | i | i
O=S(=O)(Nc1nc2ccccc2nc1Cl)c1ccccc1C(F)(F)F | -8 | 0 | 1 | -2 | i | i
CCN1CCN(S(=O)(=O)c2ccc(Cl)c(C(=O)Oc3ccc(CC(=O)OC)cc3)c2)CC1 | -12 | 3 | · | -1 | · | i
COc1ccc2c(n1)Sc1nc3ccccc3nc1N2 | 28* | 25* | · | 8 | i | i
CC[C@@H](NS(=O)(=O)c1ccc(C)cc1)C(=O)Oc1ccc2c3c(c(=O)oc2c1)CCC3 | 3 | 12 | 8 | -5 | i | i
COC(=O)c1scc(C)c1NC(=O)Nc1ccccc1 | -5 | 0 | -2 | 2 | 25* | i
O=C(COc1ccc(Cl)cc1Cl)NC(=S)Nc1ccccc1C(=O)O | · | · | -1 | · | 25* | ·
O=C(Nc1ccc(Oc2ccc(Cl)cc2)c(Cl)c1)c1cc(I)cc(I)c1O | 6 | 0 | 1 | -3 | 100* | -5.9*
CCCc1cc(=O)oc2c3c(cc(OCC(=O)N4CCC(C(=O)O)CC4)c12)OC(C)(C)CC3 | -4 | 0 | · | 1 | · | ·
O=C1CCCC2=C1C1c3ccccc3C(=O)N1c1ccc(C(=O)c3ccccc3)cc1N2 (stereo not given) | 24* | 3 | 2 | -1 | i | i
O=C(NCC(=O)N(c1ccccc1)C(C(=O)NC1CCCC1)c1ccncc1)c1ccco1 (stereo not given) | -4 | 1 | 3 | 22 | i | -16*
CCOC(=O)c1ccc(NC(=O)NC2CC3CCC(C2)N3Cc2nnnn2Cc2ccco2)cc1 (stereo not given) | -9 | 1 | 1 | 19 | i | -47*
CCOC(=O)C1=C(SCC(=O)Nc2ccccc2)NC(=O)C(C#N)C12CCCCC2 (stereo not given) | -8 | 2 | 3 | 12 | i | -31*
CCCOc1nc2c(c(=O)n(C)c(=O)n2C)n1Cc1cccc2ccccc12 | -3 | 0 | 11 | 3 | 100* | i
